Experimental data published in PubChem BioAssay (NCI).
About 79,000 compounds went through this panel and 15% of them were active in at least one assay; those are over-represented in the sample as a whole. Calls of active or inactive are those of the source. Rule as the data show it: active = growth inhibition above about 70%; inactive = the rest.

Columns and labels:
[1] = NCI Yeast Anticancer Drug Screen. Data for the rad50 strain (AID 155);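 also: 0% = growth of vehicle-only cultures of the same strain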; conditions: S. cerevisiae rad50 strain growth inhibition; at 50.0 µM; active compounds read high
Procedure, shortened: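 A DNA repair-deficient yeast mutant serves as the test organism; compound-induced growth inhibition is calculated against vehicle-treated cells.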

[2] = NCI Yeast Anticancer Drug Screen. Data for the mec2-1 strain (AID 157); conditions: S. cerevisiae mec2-1 strain, at 50.0 µM, active compounds read high
Procedure, shortened: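 Vehicle-treated cultures served as reference for growth inhibition of compound-exposed mec2-1 yeast.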

[3] = NCI Yeast Anticancer Drug Screen. Data for the sgs1 mgt1 strain (AID 161);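 also: 0% = growth of cultures given vehicle only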; conditions: S. cerevisiae sgs1 mgt1 strain, at 50.0 µM, active compounds read high
Procedure, shortened: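 Mutant yeast exposed to compound; growth scored against vehicle-only wells.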

[4] = NCI Yeast Anticancer Drug Screen. Data for the cln2 rad14 strain (AID 165);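 also: 0% = growth equal to vehicle treated cultures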; conditions: S. cerevisiae cln2 rad14 strain, at 50.0 µM, active compounds read high
Procedure, shortened: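 Each compound was tested on cln2 rad14 yeast. Inhibition of growth was calculated against vehicle-exposed controls.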

[5] = NCI Yeast Anticancer Drug Screen. Data for the bub3 strain (AID 167); conditions: S. cerevisiae bub3 mutant strain, at 50.0 µM, active compounds read high
Procedure, shortened: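 Inhibition values come from growth of compound-treated mutant yeast normalised to vehicle-treated controls.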

[6] = NCI Yeast Anticancer Drug Screen. Data for the mlh1 rad18 strain (AID 175); conditions: S. cerevisiae mlh1 rad18 strain growth inhibition; at 50.0 µM; active compounds read high
Procedure, shortened: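 Vehicle-treated cultures served as the reference for growth inhibition in a yeast strain carrying DNA damage repair alterations exposed to each compound.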

Measured: growth inhibition

CCOc1ccc2ccccc2c1OP(=O)(OCC)OCC
inactive: [1] 23.9% | [2] 22% | [3] 38.9% | [4] 29.6% | [5] 40.4% | [6] 25.6%

COc1ccc([Se]c2ccc(OC)cc2OC)c(OC)c1
inactive: [1] -19.1% | [2] -39% | [3] 2.8% | [4] -18.3% | [5] 8.5% | [6] -13.2%

CC(=O)[CH-]C(C)=O.CC(=O)[CH-]C(C)=O.CC(=O)[CH-]C(C)=O.[Cl-].[Hf+4]
inactive: [1] 3.85% | [2] -1.25% | [3] -16.6% | [4] 21.4% | [5] -9.75% | [6] -6.35%

O=C1NCN(c2ccccc2)C12CCN(CCCS(=O)(=O)c1ccccc1)CC2
inactive: [1] -22.4% | [2] -13.6% | [3] -9.55% | [4] -22.6% | [5] 3.5% | [6] -18%

C=C(Nc1nc2ccc(C)cc2s1)C(=O)C(CC)C(=O)C(CC)CC1C(=O)NC(=O)NC1=O (centres undefined)
inactive: [1] -23.4% | [2] -13.6% | [3] 4.35% | [4] -31.8% | [5] -32.6% | [6] -0.2%

N#Cc1ccc(C(Cl)(Cl)Cl)cc1
inactive: [1] 1.5% | [2] -17.6% | [3] -5.8% | [4] -25.4% | [5] -3.15% | [6] -5.65%

[C-]#[O+].[C-]#[O+].[C-]#[O+].[C-]#[O+].[C-]#[O+].[CH3][Sn]([Cl])[c]1ccccc1.[Mn]
active: [1] 91.5% | [2] 96.5% | [3] 89.7% | [4] 88.6% | [5] 96% | [6] 92.5%

C#CCN(C)C(=O)N(CC#C)N=O
inactive: [1] 15.2% | [2] -4.95% | [3] 1.75% | [4] -11% | [5] -6.55% | [6] -23.4%

Cn1nc2ccc3nccc(NCCNCCCl)c3c2n1
inactive: [1] 6.95% | [2] -30.8% | [3] -22.1% | [4] 2.7% | [5] -19.2% | [6] -20.8%

COc1ccc(C)cc1C(CC(=O)O)CC(=O)N(CCCl)CCCl (centres undefined)
inactive: [1] 39.6% | [2] -2.45% | [3] 6.05% | [4] 17.7% | [5] -1.95% | [6] 21.6%

Cc1cccnc1NN=O
inactive: [1] -8.25% | [2] -23.9% | [3] -23.8% | [4] 10% | [5] -20.2% | [6] 13.6%

c1ccc(P2c3ccccc3Oc3ccccc32)cc1
inactive: [1] 36.9% | [2] 7.3% | [3] 42.2% | [4] 42.6% | [5] 32.6% | [6] 37%

CN1CCC2(CC1)COCc1ccccc12
inactive: [1] -9.4% | [2] -5.55% | [3] -2.7% | [4] -19.1% | [5] 11.2% | [6] 4.8%

OCC1OC(n2nnc3cc(Cl)c(Cl)cc32)C(O)C1O (centres undefined)
inactive: [1] 7.3% | [2] -0.8% | [3] 5.85% | [4] 11.3% | [5] 18.8% | [6] 21.7%

Nc1ccc(Cl)cc1.Nc1ccc(Cl)cc1.Nc1ccc(Cl)cc1.O=C([O-])C(=O)[O-].O=C([O-])C(=O)[O-].[H+].[Ru+5]
inactive: [1] 18.4% | [2] 20.7% | [3] 13.3% | [4] 27.5% | [5] 26.6% | [6] 34.5%

COC(=O)C(CCC(=O)O)NC(=O)OCc1ccccc1 (centres undefined)
inactive: [1] 40.5% | [2] -1.35% | [3] 17.6% | [4] -7.7% | [5] 4.55% | [6] 19.5%

O=NNc1cncc(Cl)n1
inactive: [1] -11.2% | [2] -3.5% | [3] -5.35% | [4] -17.9% | [5] -0.4% | [6] -6.05%

CO[C@@]12[C@@H]3N[C@@H]3CN1C1=C(C(=O)C(Nc3ccc(O)cc3C)=C(C)C1=O)[C@@H]2COC(N)=O
inactive: [1] 61% | [2] 29.1% | [3] 20% | [4] 44.4% | [5] -14.6%
active: [6] 71%

O=N[O-].O=N[O-].[Co].[NH-]CC[N-]CCO.[NH-]CC[N-]CCO
inactive: [1] 37.6% | [2] -0.7% | [3] 17.1% | [4] 14.9% | [5] 5.7% | [6] 7.55%

COC(N)=O
inactive: [1] -15.6% | [2] -10.2% | [3] -16.9% | [4] -15.9% | [5] -2.6% | [6] -8.3%

C[N+]1(CCCl)CCc2ccc([N+](=O)[O-])cc2C1 (centres undefined)
inactive: [1] -36.9% | [2] -35.5% | [3] 6.95% | [4] 0.8% | [5] 9.3% | [6] -13.8%

[Cl][Hg][c]1ccccc1N=Nc1ccccc1
active: [1] 91.7% | [2] 98.5% | [3] 94.4% | [4] 97% | [5] 98% | [6] 94.5%

ClCCN(CCCl)c1ccc(/C=N/c2nc(-c3ccccc3)cs2)cc1
inactive: [1] 45.6% | [2] 27.9% | [3] 65.4% | [4] 47.4% | [5] -1.75% | [6] 60.9%

CC1=C(C)C(=O)O[C@@H]([C@](C)(O)[C@]2(O)CC[C@@]3(O)[C@@H]4C[C@H](O)[C@]5(O)[C@@H](O)C=CC(=O)[C@]5(C)[C@H]4CC[C@]23C)C1
inactive: [1] 21.9% | [2] 11.2% | [3] 7.1% | [4] 23.2% | [5] 9.5% | [6] -52.8%

NS(=O)(=O)c1ccc(N=Nc2ccc([As](=O)(O)O)cc2)cc1
inactive: [1] 43% | [2] 6.6% | [3] 18.6% | [4] 19.2% | [5] 3.45% | [6] 19.9%

O=P(O)(O)c1ccccc1
inactive: [1] -10.4% | [2] -3.85% | [3] 8.85% | [4] -18.9% | [5] 2.6% | [6] 4.65%

COc1ccc2[nH]cc(CCN(C)C)c2c1
inactive: [1] 4.8% | [2] -24.8% | [3] 1.85% | [4] 17.1% | [5] -1.6% | [6] -9.85%

CC(C)OP(=O)(OCCCO)C(Cl)Cl (centres undefined)
inactive: [1] 0.35% | [2] 17.1% | [3] 1.1% | [4] 2.55% | [5] 3.75% | [6] 0.75%

O=[N+]([O-])c1ccc(O)c(C=NCCN=Cc2cc([N+](=O)[O-])ccc2O)c1.[Ni+2]
inactive: [1] -30.6% | [2] 5.8% | [3] -3.9% | [4] -56.6% | [5] -3.8% | [6] -22.4%

CNC(=O)C(Cl)Cl
inactive: [1] 12.8% | [2] 4.85% | [3] 11.7% | [4] 0.95% | [5] -8.1% | [6] 6.15%

O=Cc1ccccc1.[C-]#[O+].[C-]#[O+].[C-]#[O+].[Cr]
inactive: [1] 7.35% | [2] -34.2% | [3] 1.8% | [4] -19.1% | [5] 11.1% | [6] 15.8%

CCC(=O)c1ccc(OC)c(OC)c1
inactive: [1] 7% | [2] -1.3% | [3] -0.15% | [4] -2.85% | [5] 15.7% | [6] 1.75%

Clc1cccc(Cl)c1C(Cl)Cl
inactive: [1] -7.45% | [2] -17.2% | [3] -3.15% | [4] -4.4% | [5] -6.65% | [6] -11.2%

Cc1ccc(C(=O)Nc2ccc(CP(=O)(O)O)cc2)cc1NC(=O)Nc1cc(C(=O)Nc2ccc(CP(=O)(O)O)cc2)ccc1C
inactive: [1] 3.55% | [2] -10.6% | [3] -30.1% | [4] 11.9% | [5] -29.1% | [6] 7.45%

COc1oc(C2C/C(=C/C(C)=C/C(C)=C/C(C)=C/c3ccc([N+](=O)[O-])cc3)CO2)c(C)c(=O)c1C (centres undefined)
inactive: [1] 1.15% | [2] -4.75% | [3] -9.4% | [4] -6.85% | [5] -8.15% | [6] -33%

NNC(=O)c1ccccc1
inactive: [1] -1.8% | [2] -2.05% | [3] -11.8% | [4] -36% | [5] -1.25% | [6] -19%

O=c1cc([N+](=O)[O-])n(O)cc1[N+](=O)[O-]
inactive: [1] 31.1% | [2] 12.6% | [3] 32.5% | [4] 21.2% | [5] -4.1% | [6] 44.5%

COc1ccc2nc3ccccc3c(NCCCN(C)CCCl)c2c1
inactive: [1] 67.8% | [2] 56.5% | [3] 57.8% | [4] 50.5% | [5] -0.5% | [6] 66.2%

CC1=C(Cl)C=CP(=O)(Oc2ccccc2)C1 (centres undefined)
inactive: [1] 19.5% | [2] -14.4% | [3] -12.2% | [4] 29.2% | [5] -5.6% | [6] -8.15%
